Screens from PubChem BioAssay.
Shown are actives, neighbours in structure and some others; about 1.9% of the full set was active somewhere.
15-hLO inh – blocks human 15-lipoxygenase activity. P16050. hit rate 1.4% among 74,000. AID 887. purified 15hLO-1, xylenol orange hydroperoxide absorbance. Potency, µM (series often up to 57.1 µM), actives largely listed as inhibitors; note: nearly all actives have a fitted effect of over 55% in size
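Purified human 15hLO-1 (40 nM) in 25 mM Hepes pH 7.5, 0.01% Triton X-100, preincubated 15 min RT with compound, then 50 uM arachidonic acid for 6 min. Hydroperoxide read by ferrous/xylenol orange, 30 min; 573/405 nm absorbance ratio gave progress.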
YjeE inh – YjeE (TsaE) inhibition, E. coli; P0AF67; purified YjeE enzyme, qHTS inhibition assay; Potency, µM; hit rate 0.05% among 71,000; AID 605
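Purified YjeE (10 uM) with BODIPY Texas Red-labeled ADP probe (2 uM); compounds pin-transferred, 15 min at room temperature. Binding inhibition read as decreased fluorescence polarization; ADP titration as control.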
BRCT PPI green – BRCA1 BRCT-phosphoprotein interaction inhibition; P38398; BRCA1 BRCT-phosphopeptide binding, green fluorescence polarization; Potency, µM (titrated, usually from 76.9 µM), actives largely listed as inhibitors; hit rate 0.05% among 75,000
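Compounds were incubated for 12 min at room temperature with a complex of 100 nM fluorescein-tagged pBACH1 decapeptide and 250 nM His-tagged BRCT protein. Buffer was phosphate pH 7.3 with EDTA, DTT and Tween 20. Disruption of binding lowers the polarization signal.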
Pol III holo inh – blocks replication by bacterial DNA polymerase III holoenzyme; reconstituted DNA polymerase III holoenzyme replication, biochemical; Potency, µM (top dose mostly 57.1 µM); hit rate 0.25% among 71,000; AID 603
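Reconstituted *E. coli* holoenzyme (0.35 nM Pol III, 1 nM beta, 154 nM SSB, 2 nM primase) was preincubated with compound for 15 min at RT. Synthesis on 1.4 nM ssM13Gori ran 35 min, then was stopped with PicoGreen/EDTA and read as dsDNA fluorescence.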
Hsp90 Hop PPI – changes Hsp90-Hop TPR2A binding signal, up or down; AID 595; hit rate 0.44% among 71,000; AlphaScreen TPR2A-His6 binding biotin-Hsp90 C-terminal peptide; Potency, µM (doses to about 57 µM); active = well fitted curve in either direction with a large enough effect; inconclusive = small, poorly fitted or top-dose-only effect, or another doubt
BRCT PPI red – BRCT-phosphoprotein interaction inhibition (red fluorophore); P38398; BRCT-phosphopeptide binding, red fluorescence polarization; Potency, µM (titrated, usually from 76.9 µM), hits mostly inhibitors; hit rate 0.03% among 75,000; AID 892
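Rhodamine-labelled pBACH1 10-mer (100 nM) bound to BRCT domain (100 nM) at pH 7.3; compounds incubated 12 min room temperature, polarization read. Free peptide defines full inhibition; unlabelled decapeptide titrated as control.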
A number is an active result; [ ] = another dose, or the depositor's remark. Unless noted, calls come from the whole dose curve; as a rule, active = well fitted curve in the direction sought with a large enough effect; inconclusive = small, poorly fitted or top-dose-only effect, or another doubt; inactive = no such curve, though single readings can be large; an effect the other way counts as inactive or inconclusive.

`O=C1OC(O)C(C(Cl)Cl)=C1Cl` (configuration not stated) gave 15-hLO inh inactive, YjeE inh inactive, BRCT PPI green inactive, Pol III holo inh inactive, Hsp90 Hop PPI inactive and BRCT PPI red inactive.
For Oc1cc(O)c2c(c1)O[C@H](c1ccc(O)c(O)c1)[C@@H](O)[C@@H]2c1c(O)cc(O)c2c1O[C@@H](c1ccc(O)c(O)c1)[C@H](O)C2 the results were 15-hLO inh inconclusive, YjeE inh inactive, BRCT PPI green inactive[15.4 µM], Pol III holo inh 0.63µM, Hsp90 Hop PPI inactive[11 µM] and BRCT PPI red inactive[15.4 µM].
Screening C=Cc1c(C)/c2[n-]/c1=C\c1[n-]c(c(CC)c1C)/C=c1\[n-]c3c(c1C)C(=O)C(C(=O)[O-])C=3c1[n-]c(c(C)c1CCC(=O)[O-])\C=2.[Cu].[Na+].[Na+] (configuration not stated) returned 15-hLO inh 6.3µM, BRCT PPI green inactive[3.08 µM] and BRCT PPI red inconclusive.
Screening Oc1c([C@H](Nc2ccccn2)c2ccccc2)ccc2cccnc12 returned 15-hLO inh inactive[11.4 µM], YjeE inh inactive, BRCT PPI green inactive[15.4 µM], Pol III holo inh inactive[11.4 µM], Hsp90 Hop PPI inconclusive and BRCT PPI red inactive[15.4 µM].
For CN(C)c1ccc(-c2nc(N(C)Cc3ccco3)c3ccccc3n2)cc1 the results were 15-hLO inh inactive, YjeE inh inactive, BRCT PPI green inactive, Pol III holo inh inactive, Hsp90 Hop PPI inactive and BRCT PPI red inactive.
CCc1nn2cc(-c3ccccc3)nc2s1 was read as 15-hLO inh 10µM, YjeE inh inactive, BRCT PPI green inactive, Pol III holo inh inactive, Hsp90 Hop PPI inactive and BRCT PPI red inactive.
`O=C(NCCN1CCOCC1)c1cc(-c2ccc(O)cc2)on1` gave 15-hLO inh inactive, YjeE inh inactive, BRCT PPI green inactive, Pol III holo inh inactive, Hsp90 Hop PPI inactive and BRCT PPI red inactive.
`COc1ccc2nc3c(nc2c1)C(=O)c1ccccc1-3` gave 15-hLO inh inactive, BRCT PPI green inactive and BRCT PPI red inactive.
For CC(=O)O[C@]1(C)CC[C@]23CC1C(C)(C)C2CC[C@@H]3C (some centres not stated) the results were 15-hLO inh 25µM, BRCT PPI green inactive and BRCT PPI red inactive.
For Nc1ncnc2c1nc(Br)n2[C@@H]1O[C@H]2COP(=O)(O)O[C@@H]2[C@H]1O the results were 15-hLO inh inactive, YjeE inh inactive, BRCT PPI green inactive, Pol III holo inh inactive, Hsp90 Hop PPI inactive and BRCT PPI red inactive.
`COc1cccc(NC(=O)Nc2cccs2)c1` gave 15-hLO inh 20µM, YjeE inh inactive, BRCT PPI green inactive, Pol III holo inh inactive, Hsp90 Hop PPI inactive and BRCT PPI red inactive.
For C=CCNc1oc(-c2cccc3ccccc23)nc1C#N the results were 15-hLO inh 0.5µM, YjeE inh inactive, BRCT PPI green inactive, Pol III holo inh inactive, Hsp90 Hop PPI inactive and BRCT PPI red inactive.
For CC(C)=CCC/C(C)=C/C=O the results were 15-hLO inh inactive, YjeE inh inactive, BRCT PPI green inactive, Pol III holo inh inactive, Hsp90 Hop PPI inactive and BRCT PPI red inactive.
`Nc1nc(SCc2ccc([N+](=O)[O-])cc2)c2ncn([C@@H]3O[C@@H](CO)[C@@H](O)[C@H]3O)c2n1` gave 15-hLO inh inactive, YjeE inh inactive, BRCT PPI green inactive, Pol III holo inh inactive, Hsp90 Hop PPI inactive and BRCT PPI red inactive.
`CC(=O)N1CCC2(CC1)C(C#N)=C(N)Oc1c2sc2nc(C)cc(C)c12` gave 15-hLO inh inconclusive, YjeE inh inactive, BRCT PPI green inactive, Pol III holo inh inactive, Hsp90 Hop PPI inactive and BRCT PPI red inactive.
`CCCn1c(C)nc2c(NCCN(C)C)nc(C)nc21` gave 15-hLO inh 25µM, YjeE inh inactive, BRCT PPI green inactive, Pol III holo inh inactive, Hsp90 Hop PPI inactive and BRCT PPI red inactive.
Screening COc1ccc(-c2nc3cnc(N4CCOCC4)nc3n(-c3ccc(OC)cc3)c2=O)cc1 returned 15-hLO inh 16µM, YjeE inh inconclusive, BRCT PPI green inactive, Pol III holo inh inactive, Hsp90 Hop PPI inconclusive and BRCT PPI red inactive.
Screening O=c1cc(-c2cccc(O)c2O)oc2ccccc12 returned 15-hLO inh inconclusive, YjeE inh inactive, BRCT PPI green inactive, Pol III holo inh inactive, Hsp90 Hop PPI inconclusive and BRCT PPI red inactive.
`Cn1cccc1Cc1nnc(SCC(=O)Nc2ccccc2F)n1CCc1ccccc1` gave 15-hLO inh 16µM, YjeE inh inactive, BRCT PPI green inactive, Pol III holo inh inactive, Hsp90 Hop PPI inactive and BRCT PPI red inactive.
Screening CC(=O)OCC1OC(c2ccccc2)C(OC(C)=O)C(OC(C)=O)C1OC(C)=O (configuration not stated) returned 15-hLO inh inactive, YjeE inh inactive, BRCT PPI green inactive, Pol III holo inh inactive, Hsp90 Hop PPI inactive and BRCT PPI red inactive.
`Cc1ccc(NC(=O)Nc2cccs2)cc1` gave 15-hLO inh 25µM, BRCT PPI green inactive and BRCT PPI red inactive.
COc1cc(C2CC(=O)N3CN(c4ccccc4C)CSC3=C2C#N)cc(OC)c1OC (configuration not stated) was read as 15-hLO inh 4µM, YjeE inh inactive, BRCT PPI green inactive, Pol III holo inh inactive, Hsp90 Hop PPI inactive and BRCT PPI red inactive.
For COc1ccc(Br)cc1C1CC(=O)N2CN(C)CSC2=C1C#N (configuration not stated) the results were 15-hLO inh inconclusive, YjeE inh inactive, BRCT PPI green inactive, Pol III holo inh inactive, Hsp90 Hop PPI inactive[2.3 µM] and BRCT PPI red inactive.
For Cc1ccc(-c2nc3cnccn3c2Nc2ccc3c(c2)OCCO3)o1 the results were 15-hLO inh 25µM, YjeE inh inactive, BRCT PPI green inactive, Pol III holo inh inactive, Hsp90 Hop PPI inactive and BRCT PPI red inactive.
For CCCCC(CC)COC(=O)COc1ccc(Cl)cc1Cl (configuration not stated) the results were 15-hLO inh inactive, YjeE inh inactive, BRCT PPI green inactive, Pol III holo inh inactive, Hsp90 Hop PPI inconclusive and BRCT PPI red inactive.
Screening Cc1nn2cc(-c3ccc(-c4ccccc4)cc3)nc2s1 returned 15-hLO inh inactive, YjeE inh inactive, BRCT PPI green inactive, Pol III holo inh inactive, Hsp90 Hop PPI inactive and BRCT PPI red inactive.
CCN1c2ccccc2NC2N=C(OC)C(c3ccccc3)C21 (configuration not stated) was read as 15-hLO inh 25µM, YjeE inh inactive, BRCT PPI green inactive, Pol III holo inh inactive, Hsp90 Hop PPI inactive and BRCT PPI red inactive.
For Brc1ccc(C2Nc3cccc4cccc(c34)N2)o1 the results were 15-hLO inh 10µM, YjeE inh inactive, BRCT PPI green inactive, Pol III holo inh inactive, Hsp90 Hop PPI inconclusive and BRCT PPI red inactive.
Screening Cc1ccc(S(=O)(=O)Nc2ccc3oc(=O)sc3c2)c(C)c1 returned 15-hLO inh inconclusive, YjeE inh inactive, BRCT PPI green inactive, Pol III holo inh inactive, Hsp90 Hop PPI inactive and BRCT PPI red inactive.
`CC(=O)c1cccc(NC(=O)Nc2cccs2)c1` gave 15-hLO inh inconclusive, BRCT PPI green inactive and BRCT PPI red inactive.
For COc1ccccc1-n1c(N)c(C(N)=O)sc1=S the results were 15-hLO inh inactive, YjeE inh inactive, BRCT PPI green inactive, Pol III holo inh inactive, Hsp90 Hop PPI inactive and BRCT PPI red inactive.
